Experimental data taken from PubChem BioAssay.
Where “and” joins values, the source holds several entries; their conditions need not be identical. Equal entries are not always repeated. Calls of active or inactive are those of the source. Unless noted, no rule for the calls is given here.

What was measured:
[1] = modulation of C. elegans fzo-1 (AID 1259413);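 also: fzo-1 mutant C. elegans worms in liquid wells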; conditions: C. elegans fzo-1 modulator screen, mean read-out; stronger effect = higher value
[2] = sensitizers of A549 cells to miR-34 induction, primary screen, imaging, A549 dox-inducible miR-34, nuclei and caspase counts (AID 1347080;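 active = compounds whose cell count with miR-34 switched on is under 0.7 times the count with it off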); conditions: A549 miR-34 inducible, Hoechst nuclei count, 48 h
[3] = viability rescue of complex I mutant cybrids, primary screen, cell-based, galactose medium, ATP luminescence (AID 1645843;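 active = z-score of at least 1.8 in each of two replicates, scored against plate mean and spread of sample wells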;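 also: positive z means more ATP and so rescue of galactose-driven cybrid death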); conditions: complex I mutant cybrid cells, 72 h, stronger effect = higher value
[4] = Cy5 fluorescence interference with SSB-bound oligo, artefact control for HCV NS3 helicase inhibitor project, biochemical, NIH Clinical Collection, E. coli SSB (AID 743268)
[5] = tested on: Hepatitis C virus NS3 helicase; experiment: HCV NS3 helicase inhibitors, primary screen, biochemical, fluorescence polarization, NIH Clinical Collection (AID 743270); conditions: NS3 helicase binding to Cy5-dT15 DNA, stronger effect = higher value, concentration not given here
[6] = molecular target: Single-stranded DNA-binding protein (Escherichia coli (strain K12)) (UniProt P0AGE0); experiment: E. coli SSB displacement from DNA, counter-screen for HCV NS3 helicase inhibitor project, biochemical, fluorescence polarization, NIH Clinical Collection (AID 743271; in the data active = inhibition above about 28%); conditions: stronger effect = higher value, concentration not given here
[7] = fluorescence interference in NS3h assay format, artefact control for HCV NS3 helicase inhibitor project, biochemical, NIH Clinical Collection (AID 743272); conditions: fluorescence interference counterscreen, stronger effect = lower value;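 also: HCV NS3 helicase with a Cy5 labelled single stranded DNA probe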
[8] = tested on: Neuropilin-2 / VEGF-C interaction (human); experiment: inhibitors of NRP2–VEGF-C binding, biochemical, microplate binding format, z-score (AID 743281); conditions: microplate NRP2/VEGF-C binding assay; stronger effect = lower value
[9] = liver-stage malaria parasite growth inhibition, primary screen, cell-based, HepG2, luciferase luminescence, HepG2 viability (AID 624349; in the data active = parasite load remaining mostly below about 12%, no sharp cut-off; inactive = mostly above about 10%;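 also: 100% = mean of DMSO negative control wells on the same plate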); conditions: P. berghei liver stage in HepG2, luciferase luminescence, concentration not given here; parasite load remaining: stronger effect = lower value; viability: measured here: HepG2 viability without parasites
[10] = stronger effect = lower value, cell number ratio, induced over uninduced
[11] = measured here: relative caspase fold change +Dox/-Dox
[12] = measured here: total cells with miR-34 induction, stronger effect = lower value
[13] = measured here: total cells without miR-34 induction

For `CCC(=O)OCC(=O)[C@@]1(OC(=O)CC)[C@@H](C)C[C@H]2[C@@H]3CCC4=CC(=O)C=CC4(C)[C@@]3(Cl)[C@@H](O)CC21C` (stereo partly specified), the mean signal [1] was 228 (inactive).
In the case of `CCCC1O[C@@H]2C[C@H]3[C@@H]4CCC5=CC(=O)C=CC5(C)[C@H]4[C@@H](O)CC3(C)C2(C(=O)CO)O1` (stereo partly specified), the mean signal [1] is reported as 259 (inactive).
In the case of `CO[C@H]1C=CO[C@@]2(C)Oc3c(C)c(O)c4c(O)c(c5c(c4c3C2=O)NC2(CCN(CC(C)C)CC2)N=5)=NC(=O)/C(C)=C\C=C/[C@H](C)[C@H](O)[C@@H](C)[C@@H](O)[C@@H](C)[C@H](OC(C)=O)[C@@H]1C`, the mean signal [1] is reported as 242 (inactive).
For `C#C[C@]1(O)CC[C@H]2[C@@H]3CCC4=Cc5oncc5CC4(C)[C@H]3CCC21C` (stereo partly specified), the mean signal [1] was 250 (inactive), the fold change [2, 10] was 0.894 (inactive) and the fold change [2, 11] was 1.79. The cell count [2, 12] was 7310, the cell count [2, 13] was 8170 and the z-score [3] was -0.725 (inactive).
For `CC[C@@H]1C(=O)OC[C@@H]1Cc1cncn1C`, the fluorescence ratio [4] was 0.93 (inactive), the inhibition [5] was -5.94% (inactive) and the inhibition [6] was 1.44% (inactive). For the same compound, the fluorescence ratio [7] was 0.86 (inactive), the z-score [8] was -0.47 (inactive) and the mean signal [1] was 280 (inactive).
In the case of `C[C@H](CCC(=O)O)[C@H]1CC[C@H]2[C@@H]3[C@@H](O)C[C@@H]4C[C@H](O)CCC4(C)[C@H]3CCC12C` (stereo partly specified), the mean signal [1] is reported as 253 (inactive).
For `Nc1nc2ccc(Cl)cc2c2nc(-c3ccco3)nn12`, the parasite load remaining [9] was 21.2% (inactive), the viability [9] was 75.1% and the fluorescence ratio [4] was 0.95 (inactive). The inhibition [5] was -2.77% (inactive), the inhibition [6] was -6.26% (inactive) and the fluorescence ratio [7] was 0.95 (inactive). The z-score [8] was 0.671 (inactive), the mean signal [1] was 260 (inactive) and the fold change [2, 10] was 1.05 (inactive) and 0.991 (inactive) and 1.02 (inactive). For the same compound, the fold change [2, 11] was 0.947 and 1.47 and 1, the cell count [2, 12] was 7130 and 7040 and 7980 and the cell count [2, 13] was 6800 and 7110 and 7830. The z-score [3] was 0.585 (inactive) and 0.89 (inactive) and -0.13 (inactive).
For `CC(=O)OCC(=O)[C@@]1(O)CC[C@H]2[C@@H]3CCC4=CC(=O)C=CC4(C)[C@H]3[C@@H](O)CC21C` (stereo partly specified), the mean signal [1] was 224 (inactive).
In the case of `Cc1sc(N)c(C(=O)c2cccc(C(F)(F)F)c2)c1C`, the parasite load remaining [9] is reported as 28.2% (inactive), the viability [9] is reported as 69.8% and the fluorescence ratio [4] is reported as 0.94 (inactive). For the same compound, the inhibition [5] was -3.71% (inactive), the inhibition [6] was -1.97% (inactive) and the fluorescence ratio [7] was 0.97 (inactive). For the same compound, the z-score [8] was 0.715 (inactive), the mean signal [1] was 276 (inactive) and the fold change [2, 10] was 0.904 (inactive) and 0.931 (inactive). For the same compound, the fold change [2, 11] was 0.769 and 0.712, the cell count [2, 12] was 8250 and 8560 and the cell count [2, 13] was 9130 and 9190. The z-score [3] was 1.27 (inactive) and 1.38 (inactive).
With `CN1CCc2cc(Cl)c(O)cc2[C@@H](c2ccccc2)C1` the parasite load remaining [9] was 38.6% (inactive), the viability [9] was 72.6% and the fluorescence ratio [4] was 0.96 (inactive). For the same compound, the inhibition [5] was -5.46% (inactive), the inhibition [6] was -6.69% (inactive) and the fluorescence ratio [7] was 1.01 (inactive). The z-score [8] was -1.33 (inactive), the mean signal [1] was 255 (inactive) and the fold change [2, 10] was 0.95 (inactive) and 0.955 (inactive). For the same compound, the fold change [2, 11] was 1.25 and 1.04, the cell count [2, 12] was 9640 and 8960 and the cell count [2, 13] was 10100 and 9370. The z-score [3] was -0.095 (inactive) and 0.675 (inactive).
In the case of `COc1cccc2c1C(=O)c1c(O)c3c(c(O)c1C2=O)C[C@@](O)(C(=O)CO)C[C@@H]3O[C@H]1C[C@H](N)[C@@H](O)[C@H](C)O1`, the parasite load remaining [9] is reported as -0.12% (inactive), the viability [9] is reported as 25.2% and the fluorescence ratio [4] is reported as 0.11 (active). For the same compound, the inhibition [5] was 4.36% (inactive), the inhibition [6] was 17.6% (inactive) and the fluorescence ratio [7] was 0.41 (active). For the same compound, the z-score [8] was -0.603 (inactive) and the mean signal [1] was 274 (inactive).
For `CC[C@]1(O)CC2CN(CCc3c([nH]c4ccccc34)[C@@](C(=O)OC)(c3cc4c(cc3OC)N(C=O)[C@H]3[C@@](O)(C(=O)OC)[C@H](OC(C)=O)[C@]5(CC)C=CCN6CC[C@]43[C@@H]65)C2)C1` (stereo partly specified), the parasite load remaining [9] was 70.4% (inactive) and 43.2% (inactive), the viability [9] was 103% and 123% and the fluorescence ratio [4] was 0.94 (inactive). For the same compound, the inhibition [5] was -2.84% (inactive), the inhibition [6] was 0.39% (inactive) and the fluorescence ratio [7] was 0.92 (inactive). The outcome [8] was “inactive”, the mean signal [1] was 261 (inactive) and the fold change [2, 10] was 0.983 (inactive). It also gave a fold change [2, 11] of 2.57, a cell count [2, 12] of 1600 and a cell count [2, 13] of 1630.
